Measured values: PubChem BioAssay (NCATS)
Where “and” joins values, the source holds several entries; their conditions need not be identical. Equal entries are not always repeated. Results filed as inconclusive are left out. A call without a number means that no potency is given here. Calls of active or inactive are those of the source. Unless noted, the call rests on the fitted dose curve; in most records, active means well fitted curve in the direction sought with a large enough effect; inconclusive means small, poorly fitted or top-dose-only effect, or another doubt; inactive means no such curve, though single readings can be large; an effect the other way counts as inactive or inconclusive.

Key:
[1] = qHTS assay for cell viability of HEK293 cells (AID 743288); settings: ATP luminescence (CellTiter-Glo), 18 h; max response: stronger effect = lower value; further: nearly all actives have a fitted effect of over 50% in size
How it was run: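 Steps: plate 2,000 parental HEK293 cells per well; incubate ≥5 h, 37 C; add compounds in DMSO; incubate 18 h, 37 C; add CellTiter-Glo; wait 30 min at room temperature; read luminescence.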

[2] = qHTS assay for cell viability of the p53RE-bla HCT-116 cell line (AID 743292); further: nearly all actives have a fitted effect of over 55% in size
How it was run: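 CellSensor p53RE-bla HCT-116 cells, 4,000/well, preincubated 5 h at 37 C, then exposed to compounds in DMSO for 16 h at 37 C. Viability read as CellTiter-Glo luminescence (intracellular ATP) after 30 min at room temperature.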

[3] = qHTS assay to identify small molecule inhibitors of chordoma cells - UCH-1 (AID 1259355); further: nearly all actives have a fitted effect of over 55% in size
How it was run: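 A 48hr growth-inhibition format: each drug tested at 15 concentrations together with added auranofin, camptothecin, doxorubicin, rubitecan and topotecan, with cell viability quantified as CellTiter-Glo luminescence.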

[4] = qHTS profiling for inhibitors of Plasmodium falciparum (3D7) proliferation (AID 743322);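 further: infected erythrocytes exposed to compound for 72 h before lysis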; settings: P. falciparum 3D7 proliferation; at 28.7 µM (top of the series) unless noted
How it was run: (§1)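 Parasite DNA was quantified by SYBR Green I fluorescence (ex 485, em 535 nm) after overnight lysis in saponin/Triton buffer at room temperature. Cultures at 0.3% parasitemia and 2.5% hematocrit were first exposed to compound for 72 h at 37 C; signals were normalised to artemisinin (0.29 uM) and vehicle wells.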

[5] = qHTS profiling for inhibitors of Plasmodium falciparum (DD2) proliferation (AID 743323; call rule not given here); settings: lower = more inhibition; at 28.7 µM (top of the series) unless noted
How it was run: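 Parasite DNA quantified by SYBR Green fluorescence (ex 485, em 535 nm) after saponin/Triton lysis and overnight dark incubation. Cultures: 0.3% parasitemia, 2.5% hematocrit, 72 h, 37 C; data scaled between DMSO and 0.29 uM artemisinin.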

[6] = qHTS profiling for inhibitors of Plasmodium falciparum (HB3) proliferation (AID 743324); settings: Plasmodium falciparum HB3 blood-stage proliferation; at 28.7 µM (top of the series) unless noted
How it was run: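 SYBR Green fluorescence (485 ex/535 em) of lysed cultures, incubated overnight at room temperature in the dark, quantifies parasite DNA. Infected erythrocytes at 0.3% parasitemia and 2.5% hematocrit were exposed 72 h; values normalized to DMSO and 0.29 uM artemisinin controls.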

[7] = qHTS profiling of the MIPE4 collection as inhibitors of Plasmodium falciparum (3D7) proliferation (AID 743344; call rule not given here); settings: P. falciparum 3D7 in erythrocytes, SYBR Green DNA fluorescence, 72 h; at 28.5 µM (top of the series)
How it was run: as §1

[8] = qHTS profiling of the MIPE4 collection as inhibitors of Plasmodium falciparum (DD2) proliferation (AID 743345; call rule not given here); settings: P. falciparum Dd2 in erythrocytes, SYBR Green DNA, 72 h; at 28.5 µM (top of the series)
How it was run: as §1

[9] = qHTS profiling of the MIPE4 collection as inhibitors of Plasmodium falciparum (DD2) proliferation (Rep 2) (AID 743346; call rule not given here); settings: P. falciparum Dd2 in erythrocytes, SYBR Green DNA, 72 h; at 28.5 µM (top of the series)
How it was run: as §1

[10] = qHTS profiling of the MIPE4 collection as inhibitors of Plasmodium falciparum (HB3) proliferation (AID 743347; call rule not given here); settings: P. falciparum HB3 in erythrocytes, SYBR Green DNA, 72 h; at 28.5 µM (top of the series)
How it was run: as §1

Oc1ccc(/C=C/c2cc(O)cc(O)c2)cc1
max response [1]: -22.7% (inactive) and -15% (inactive)
outcome [2]: inactive
Potency [3]: inactive

C=C(C)C1CC=C(C)CC1 (stereo not drawn)
max response [1]: -3.42% (inactive) and -10.2% (inactive)
outcome [2]: inactive

CC(C)O
max response [1]: -16.4% (inactive)
outcome [2]: inactive
Potency [3]: inactive

C#C[C@]1(O)CC[C@@H]2[C@H]3CCC4=CC(=O)CC[C@H]4[C@H]3C(=C)C[C@@]21CC
remaining parasite growth % (stronger effect = lower value) [4]: 38.1%
activity, percent of control [5]: 51.3%
remaining proliferation (% of control), lower = more inhibition [6]: 25.2%
parasite growth, % of DMSO control [7]: 22.9%
parasite growth remaining, % of DMSO control (lower = more inhibition) [8]: 82.2%
parasite growth, % of control (lower = inhibition) [9]: 66.9%
growth, % of control [10]: 44.4%
Potency [3]: inactive

Cc1ccc(S(=O)(=O)O)cc1C
max response [1]: 0.0836% (inactive)
outcome [2]: inactive
Potency [3]: inactive

OCCOCCOCCO
max response [1]: -2.87% (inactive) and -1.37% (inactive)
outcome [2]: inactive
Potency [3]: inactive

OC[C@H]1O[C@@](CO)(O[C@H]2O[C@H](CO)[C@@H](O)[C@H](O)[C@H]2O)[C@@H](O)[C@@H]1O
max response [1]: -4.31% (inactive)
outcome [2]: inactive
Potency [3]: inactive

C[C@H]1[C@@H](OC(=O)CCC(=O)O)O[C@@H]2OC3(C)CC[C@H]4[C@H](C)CC[C@@H]1[C@@]24OO3
remaining parasite growth % (stronger effect = lower value) [4]: -0.578%
activity, percent of control [5]: -0.204%
remaining proliferation (% of control), lower = more inhibition [6]: -0.191%
Potency [3]: inactive

CC[C@H]1OC(=O)[C@H](C)[C@@H](O[C@H]2C[C@@](C)(OC)[C@@H](O)[C@H](C)O2)[C@H](C)[C@@H](O[C@@H]2O[C@H](C)C[C@H](N(C)C)[C@H]2O)[C@](C)(O)C[C@@H](C)CN(C)[C@H](C)[C@@H](O)[C@]1(C)O
max response [1]: -7.47% (inactive)
outcome [2]: inactive
Potency [3]: inactive

CCCCO
max response [1]: 11.1% (inactive) and -7.83% (inactive)
outcome [2]: inactive
Potency [3]: inactive

Nc1nccs1
max response [1]: -5.55% (inactive)
outcome [2]: inactive
Potency [3]: inactive

OCc1ccccc1
max response [1]: 7.92% (inactive)
outcome [2]: inactive
Potency [3]: inactive

O=C(OCc1ccccc1)c1ccc(O)cc1
max response [1]: -7.01% (inactive)
outcome [2]: inactive
Potency [3]: inactive

CO[C@H]1O[C@@H]2O[C@@]3(C)CC[C@H]4[C@H](C)CC[C@@H]([C@H]1C)[C@@]24OO3
remaining parasite growth % (stronger effect = lower value) [4]: -0.372% [at 57.5 µM]
activity, percent of control [5]: -0.375% [at 57.5 µM]
remaining proliferation (% of control), lower = more inhibition [6]: 0.0422% [at 57.5 µM]
Potency [3]: inactive
